Measurements published in the supplement of paper PMC12636033.
± gives the standard deviation of the averaged measurements. Over roughly 33,000 sequences, “E-score (rank enrichment, -0.5 to 0.5)” has its median near -0.0068; the highest 2% begin near 0.24. Shown is part of a subset that was picked to be rich in the highest values.

System: muMax20 (Max(13-93) K31hArg/K57hArg, M65Nle)
Experiment: PBM 8-mer E-score (E-score (rank enrichment, -0.5 to 0.5)); higher = stronger preferential binding
Procedure: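 Protein binding microarray (universal PBM chip covering all 10-mers in fixed probe flanks) with chemically synthesized human Max(13-93) bHLH-LZ analogs (not full-length Max) bearing noncanonical residues (hArg, Tha, Aib, Nle at 65) and aromatic Cys staples. Read-out per 8-mer (and its reverse complement): E-score (rank-based enrichment, -0.5 to 0.5) and Z-score of median probe intensity.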

Sequence	PBM 8-mer E-score
TAGATCTA	0.0708 ± 0.14
GCACGTTA	0.0863 ± 0.14
AATAGTAT	0.24 ± 0.012
GATAGCGA	-0.086 ± 0.082
CCGTTTCC	0.0806 ± 0.018
ACTTTGAT	0.142 ± 0.062
AAGCCTAG	0.0589 ± 0.067
ACAGGCCT	-0.0825 ± 0.039
AAATACAT	0.259 ± 0.061
CCTGATTA	0.14 ± 0.042
ATGCATCG	0.0165 ± 0.083
AATATTTC	0.209 ± 0.035
ACCCACCA	0.0656 ± 0.034
GCCCTACA	-0.127 ± 0.021
CATGAATG	0.126 ± 0.15
AGCGTGAC	0.117 ± 0.086
CCAAGTGG	-0.15414 ± 2.1e-05
CCAGGAAC	-0.286 ± 0.11
ATATAAAT	0.308 ± 0.0047
CCAGTCCA	-0.0788 ± 0.061
TCATGAGA	0.111 ± 0.0016
AACACGGG	0.0469 ± 0.0099
ACATGTCG	0.189 ± 0.086
GATATTAC	0.121 ± 0.015
AAAAGCTA	0.123 ± 0.0035

Sequence	PBM 8-mer E-score
AATAGGTG	0.119 ± 0.0048
ATTAACAC	0.287 ± 0.029
CCTTCGCG	-0.228 ± 0.019
ACGTGTTC	0.292 ± 0.0076
GTATAAGA	0.138 ± 0.044
CATGTTTC	0.143 ± 0.045
AAAAGCAT	0.243 ± 0.018
CTTTTCAA	0.144 ± 0.06
TGTACACA	0.251 ± 0.073
GACGCTCC	-0.151 ± 0.072
ATACCAAC	0.271 ± 0.01
CTTATATC	0.137 ± 0.08
ATGCCCAC	0.164 ± 0.033
AATATACT	0.215 ± 0.043
AAGATGTA	0.237 ± 0.094
AATAATGT	0.258 ± 0.068
CATGTTGA	0.193 ± 0.044
ATACACAT	0.318 ± 0.0071
AATCACGC	0.196 ± 0.096
ATAAGAAC	0.24 ± 0.081
TTAAACAA	0.0932 ± 0.11
CCCGGTCA	-0.139 ± 0.064
ATTAATTG	0.136 ± 0.075
GTTATTTA	0.222 ± 0.014
CTGTTTAC	0.106 ± 0.041

Sequence	PBM 8-mer E-score
AGGATGCG	-0.118 ± 0.034
TAAACACA	0.218 ± 0.043
ACATGTCA	0.0739 ± 0.079
CATAATAA	0.216 ± 0.021
ATGTGTGA	0.192 ± 0.13
AGTATACA	0.175 ± 0.1
ATACTTTA	0.279 ± 0.0074
ATTGTTTA	0.103 ± 0.011
CTAGTTAC	-0.0138 ± 0.072
AATAATCC	0.0218 ± 0.0033
CCAGGCTA	-0.296 ± 0.027
AAAGGCTA	-0.0552 ± 0.0014
ACAATACT	0.174 ± 0.049
AAACGTGG	0.201 ± 0.0053
AGCACGTG	0.436 ± 0.07
AAATCCGT	-0.0161 ± 0.1
GATAATAC	0.204 ± 0.073
CCCGCGCA	-0.124 ± 0.031
AAGTATGA	0.071 ± 0.059
AATACTAT	0.265 ± 0.077
AAACTTGC	0.203 ± 0.058
GCCGACAA	-0.268 ± 0.068
CGCGTTAG	-0.0996 ± 0.017
CTGTAACA	0.0977 ± 0.058
CTAATCAG	-0.0349 ± 0.028

Sequence	PBM 8-mer E-score
GTTTGAAA	0.237 ± 0.022
CGTTACAC	-0.0405 ± 0.053
ACTACAAC	0.268 ± 0.024
ATACTTCA	0.0693 ± 0.032
CACATAAA	0.2193 ± 0.00038
CCCTTATA	0.199 ± 0.086
ACCCAACC	0.0711 ± 0.054
CTATATGA	0.109 ± 0.074
CGGATGCC	-0.075 ± 0.079
CCACGCGG	0.416 ± 0.005
ATGTGTAC	0.113 ± 0.057
ACGCTCTA	0.000195 ± 0.019
ATCGCACA	0.0937 ± 0.045
CAAGGTAA	0.0156 ± 0.05
ACCACGCG	0.3 ± 0.11
ATAGAAAT	0.15 ± 0.089
TATTAAAA	0.226 ± 0.062
GAAGCCGC	-0.115 ± 0.058
AATACAAA	0.343 ± 0.042
CACTTGCC	0.168 ± 0.14
ACACACGT	0.338 ± 0.01
ATGTAGAG	0.04 ± 0.13
ACTACAAG	0.135 ± 0.062
CAACGTGG	0.11 ± 0.046
GGGAGGGA	0.0486 ± 0.024

Sequence	PBM 8-mer E-score
AGTGCCTA	-0.109 ± 0.091
CCATACAG	-0.0198 ± 0.047
CCCCACCC	0.165 ± 0.027
AATTATTC	0.101 ± 0.071
GAGGACCC	-0.228 ± 0.037
AATGTATA	0.279 ± 0.074
CCACCGCA	-0.117 ± 0.1
CCATGTTC	-0.0553 ± 0.12
ACACAAAG	0.23 ± 0.078
ACTTTCTA	0.237 ± 0.046
CAAGAAGG	0.158 ± 0.048
AGAAAAAA	0.231 ± 0.056
AAGCATGT	0.218 ± 0.064
CTCTATGA	-0.000995 ± 0.044
ATGTATAA	0.268 ± 0.022
ATTGAAAA	0.306 ± 0.03
ATGCGGGG	-0.0713 ± 0.071
AGCATTAT	0.262 ± 0.048
GCCAAGCC	-0.109 ± 0.012
TGGGTTAA	0.053 ± 0.046
GGAGCTAA	-0.194 ± 0.096
CAAGCGCC	-0.192 ± 0.11
CTTTCCTA	-0.0321 ± 0.019
CACCCGGG	-0.361 ± 0.014
CTCATGTA	0.0357 ± 0.054

Sequence	PBM 8-mer E-score
AAGCATGC	0.254 ± 0.074
ACCTGTTC	0.0511 ± 0.016
ACGTATCG	-0.00982 ± 0.017
ATGTATTG	0.251 ± 0.048
ACGAAGCG	-0.0243 ± 0.071
GGCCAAGA	-0.116 ± 0.056
ATTAAATA	0.2 ± 0.025
ACAATAAC	0.191 ± 0.0039
CCGGACAC	-0.238 ± 0.079
ACATAAAA	0.229 ± 0.019
AATGACAC	0.161 ± 0.056
ATACATTC	0.244 ± 0.0028
CTTTAATA	0.16 ± 0.04
GAATAATA	0.165 ± 0.01
GGAGCCCA	-0.156 ± 0.11
AAGCTGAT	0.313 ± 0.042
GAGGTAGA	0.0124 ± 0.047
TATCAACA	0.158 ± 0.054
AATATTCC	0.149 ± 0.012
AGCAGTAT	0.109 ± 0.0063
CCCCAGTA	0.0363 ± 0.019
ATGTTGTG	0.145 ± 0.062
CTATCTAA	0.0704 ± 0.073
ATACAACA	0.254 ± 0.025
AATTTGAA	0.149 ± 0.027

Sequence	PBM 8-mer E-score
AACATGTC	0.12 ± 0.025
CGTCTGGC	-0.194 ± 0.022
GGTAATAA	0.0931 ± 0.008
AAACATAG	0.126 ± 0.018
CCCCCTCG	-0.0378 ± 0.01
CATGTTTA	0.249 ± 0.0042
GCCGGTCA	-0.116 ± 0.078
TAAGAACA	0.239 ± 0.0029
ACTTGATG	0.0184 ± 0.013
CAGGCTTC	-0.0969 ± 0.0043
TGATTTAA	0.177 ± 0.05
TAATACCA	0.24 ± 0.014
TGCACCCA	0.0653 ± 0.034
AAACACGT	0.342 ± 0.016
CTGAGCAC	-0.0319 ± 0.049
ACGTGACA	0.312 ± 0.043
GGCCTATA	-0.132 ± 0.045
CAGCGCAC	-0.171 ± 0.087
CAACGAGA	0.0722 ± 0.14
CTATTTAA	0.0343 ± 0.057
AATGCATC	0.129 ± 0.082
AATATTTG	0.167 ± 0.11
